# Only some compounds are listed: those with a hit (about 2.4% of all), similar ones and a draw of the others.
# HSF-1 act = increases HSF-1 driven luciferase reporter signal; NIH3T3-HGL HSF-1 luciferase reporter, MG132, 8 h; 100% = twice DMSO control signal; activation, % at 9 µM; 300,000 tested, 1.7% active;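 active = mean replicate activation of at least 50% with a set share of replicates each reaching 50%; inconclusive = only one of those two conditions met; inactive = mean below 50% and too few replicates reaching it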;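 also: 0% = median of the neutral control wells and 100% = twice that signal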
# TLR4 MyD88 comp = blocks binding of human TLR4 to MyD88 | 200,000 tested, 0.18% active | HeLa CL3-4 TLR4/MyD88 BLA complementation, FRET ratio | inhibition, % at 8.4 µM | AID 861 | O00206+Q99836; in the data active = inhibition above about 25%;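 also: 0% = vehicle and 100% = reference inhibitor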
# NOD2 RIPK2 PPI = inhibitors of human NOD2-RIPK2 interaction. O43353. CHO BLA complementation NOD2-RIPK2, CCF4 ratio. inhibition, % at 4.98 µM. 360,000 tested, 0.38% active. AID 624267; in the data active = inhibition above about 21%;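 also: 0% = vehicle only and 100% = reference blocker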
# HSF1 inh = HSF1 inhibition; NIH3T3-HGL HSE-luciferase, MG132-induced, luminescence 8 h; stronger effect = lower value; activity change, negative = inhibition, % at 7.5 µM (by protocol); 300,000 tested, 0.77% active; AID 2098;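 active = more than half of replicate wells show activity change below -50%, luminescence cut by over half; inconclusive = some wells, but at most half, below -50%; inactive = no replicate well below -50%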;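 also: luciferase reports HSF-1 transcriptional activity via heat shock element; 0% = median of DMSO wells and -100% = zero luminescence signal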
# TLR9-MyD88 block = inhibitors of human TLR9-MyD88 binding | Q9NR96+Q99836 | CHO BLA complementation TLR9-MyD88, CCF4 FRET ratio | inhibition, % at 4.98 µM | 340,000 tested, 0.21% active | AID 504734;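 active = inhibition above the mean over all tested compounds plus 3 SD, cut at about 21% in these data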;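 also: 0% = DMSO only wells and 100% = clavulanate BLA inhibitor control wells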
# Target sequence (Q99836 whole entry, looked up): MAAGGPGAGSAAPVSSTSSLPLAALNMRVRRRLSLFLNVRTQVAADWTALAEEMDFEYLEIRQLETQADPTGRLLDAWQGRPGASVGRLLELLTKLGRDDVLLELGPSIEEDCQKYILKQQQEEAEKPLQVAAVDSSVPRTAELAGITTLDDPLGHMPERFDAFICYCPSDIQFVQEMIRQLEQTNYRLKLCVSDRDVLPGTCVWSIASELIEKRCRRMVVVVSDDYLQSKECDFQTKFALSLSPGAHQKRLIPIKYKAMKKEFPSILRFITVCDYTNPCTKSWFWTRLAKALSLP
# Target sequence (Q9NR96 whole entry, looked up): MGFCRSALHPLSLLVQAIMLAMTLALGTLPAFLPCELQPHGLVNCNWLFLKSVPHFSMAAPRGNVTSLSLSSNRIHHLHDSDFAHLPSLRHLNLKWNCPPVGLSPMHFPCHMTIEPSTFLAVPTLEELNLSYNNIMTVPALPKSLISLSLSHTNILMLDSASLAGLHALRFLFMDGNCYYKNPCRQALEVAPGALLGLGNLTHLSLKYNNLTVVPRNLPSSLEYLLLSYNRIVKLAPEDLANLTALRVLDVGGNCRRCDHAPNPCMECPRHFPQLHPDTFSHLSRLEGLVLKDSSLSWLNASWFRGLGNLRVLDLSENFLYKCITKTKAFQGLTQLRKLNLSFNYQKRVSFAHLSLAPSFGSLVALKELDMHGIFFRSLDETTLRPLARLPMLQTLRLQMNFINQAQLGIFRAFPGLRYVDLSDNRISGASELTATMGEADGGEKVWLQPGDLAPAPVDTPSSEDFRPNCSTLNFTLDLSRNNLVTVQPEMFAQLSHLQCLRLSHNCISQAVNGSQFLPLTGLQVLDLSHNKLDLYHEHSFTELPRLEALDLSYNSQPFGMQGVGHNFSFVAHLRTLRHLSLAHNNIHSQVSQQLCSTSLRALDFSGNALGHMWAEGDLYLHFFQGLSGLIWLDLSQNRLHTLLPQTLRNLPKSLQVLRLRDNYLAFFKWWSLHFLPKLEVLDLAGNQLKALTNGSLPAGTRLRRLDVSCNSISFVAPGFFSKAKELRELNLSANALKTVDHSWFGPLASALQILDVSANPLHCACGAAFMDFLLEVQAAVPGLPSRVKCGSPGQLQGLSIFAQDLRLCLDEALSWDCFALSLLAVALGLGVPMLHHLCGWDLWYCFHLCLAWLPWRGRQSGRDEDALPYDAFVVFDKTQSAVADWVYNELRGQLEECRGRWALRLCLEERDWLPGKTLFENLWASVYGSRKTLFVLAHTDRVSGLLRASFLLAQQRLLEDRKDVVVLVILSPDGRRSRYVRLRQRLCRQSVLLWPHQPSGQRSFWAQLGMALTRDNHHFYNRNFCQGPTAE
# TLR9-MyD88 cf = TLR9-MyD88 interaction inhibition, confirmation; AID 540250; CHO TLR9/MyD88 BLA complementation, CCF4 FRET ratio; inhibition, % at 4.98 µM; shares compounds with TLR9-MyD88 block; 680 tested, 51% active;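 active = mean inhibition across three repeats above about 21% taken from the earlier screen, limit read from the data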;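 also: blue over green emission ratio reports constitutive TLR9 MyD88 association via BLA complementation; 0% = DMSO vehicle wells and 100% = clavulanate BLA inhibitor wells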
# BLA counter-1 = beta-lactamase reporter inhibition, counter-screen artifact; 680 tested, 7% active; shares compounds with TLR9-MyD88 block; CHO-BLA cells, CCF4 FRET ratio, BLA reporter; inhibition, % at 4.98 µM;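 active = mean inhibition above a 50% cutoff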;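 also: counterscreen of TLR9-MyD88 hits on CMV-driven BLA in CHO-K1 cells; 0% = DMSO alone and 100% = clavulanate blocking BLA; higher means less blue over green ratio so more BLA blockade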
# TLR9 CHO tox = counter-screen for TLR9-MyD88 inhibitors: cytotoxicity in CHO cells | shares compounds with TLR9-MyD88 block | luminescence | inhibition, % at 4.98 µM | 680 tested, 39% active | AID 588336; in the data active = inhibition above about 11%
# NOD2 RIPK2 conf = confirmation of human NOD2-RIPK2 interaction inhibitors | shares compounds with NOD2 RIPK2 PPI | 1,200 tested, 70% active | CHO cells, NOD2-RIPK2 BLA complementation, CCF4 FRET | inhibition, % at 4.98 µM;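 active = mean inhibition across replicates above a set limit taken from the earlier primary screen, cut at about 21% in these data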;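 also: 0% = DMSO-only wells and the high end = clavulanate BLA-blocked wells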
# BLA counter-2 = counter-screen for NOD2-RIPK2 interaction inhibitors: BLA reporter; shares compounds with NOD2 RIPK2 PPI; CHO BLA reporter, CCF4 FRET ratio, counterscreen; inhibition, % at 4.98 µM; 1,200 tested, 57% active;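 active = mean inhibition above the low-control mean inhibition plus three low-control SD, cut at about 11% in these data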;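 also: 0% = DMSO only wells and 100% = clavulanate high control wells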
# An asterisk follows results filed as active; ? = inconclusive; / = no result shown.
SMILES,HSF-1 act,TLR4 MyD88 comp,NOD2 RIPK2 PPI,HSF1 inh,TLR9-MyD88 block,TLR9-MyD88 cf,BLA counter-1,TLR9 CHO tox,NOD2 RIPK2 conf,BLA counter-2
Cc1ccccc1NC(=O)CC1C(=O)Nc2ccccc2N1CC(=O)N(C)C1CCS(=O)(=O)C1 (centres undefined),/,/,1.8,/,-7.4,/,/,/,/,/
CC(=O)Nc1ccc(NC(=O)c2nc(S(=O)(=O)Cc3cccc(C)c3)ncc2Cl)cc1,-40.3,/,82.0*,?,26.7*,43.5*,33.9,96.7*,81.0*,44.1*
COc1cc(/C=C/c2ccc3c(Br)cc(Br)c(O)c3n2)ccc1O,-6.3,/,34.3*,4.4,25.6*,27.7*,28.8,49.0*,44.6*,55.0*
CCOC(=O)c1ccc(NC(=O)c2nc(S(=O)(=O)Cc3ccccc3)ncc2Cl)cc1,-33.4,/,55.0*,-22.9,41.6*,30.4*,22.7,99.2*,86.9*,49.7*
OCCCn1c(-c2ccccc2)csc1=Nc1ccccc1,5.6,-13.5,5.1,4.4,10.3,/,/,/,/,/
O=C1C=CC(=O)N1c1ccccc1N1C(=O)C=CC1=O,/,/,-4.0,/,46.4*,66.2*,38.3,99.0*,/,/
Cc1ccccc1Oc1cc(-n2ncc(Cl)c(Cl)c2=O)ncn1,/,-8.3,25.5*,/,34.6*,38.4*,23.7,98.8*,75.6*,-3.5
O=C(CNc1cccc(F)c1)N1CCc2ccccc2C1,18.6,/,-3.6,6.6,9.1,/,/,/,/,/
O=C(Sc1cccc2cccnc12)c1ccccc1Br,207.4*,/,38.9*,137.9,24.4*,22.0*,15.3,98.3*,40.7*,17.4*
CC(C)c1nnc(NC(=O)c2nc(S(=O)(=O)Cc3ccccc3)ncc2Cl)s1,-86.9,/,26.5*,-85.9*,21.7*,20.1,19.3,29.0*,37.0*,23.7*
O=S(=O)(Nc1nc2ccccc2nc1Cl)c1ccc(Cl)cc1,3.2,-3.0,-2.6,1.4,0.4,/,/,/,/,/
COc1ccc(CNn2c(-c3cccs3)nc3ccccc3c2=O)cc1OC,1.0,-1.0,-11.9,0.5,21.9*,1.0,1.1,12.3*,/,/
COc1ccc2c(C#N)c3ccccn3c2c1,20.1,24.0,11.3,-9.8,21.2*,5.4,8.4,7.2,/,/
CCNC(=O)C1(C)CCCN1C(=O)c1ccc(-c2ccccc2)cc1 (centres undefined),/,/,-0.3,/,/,/,/,/,/,/
Cc1cccc(NC(=O)c2cc(-c3cc(Cl)ccc3O)n[nH]2)c1,4.2,/,-39.7,10.1,22.8*,-5.5,-2.0,-10.0,/,/
COc1ccc(C2=CC(c3ccc(OC)c(OC)c3)n3nnnc3N2)c(OC)c1 (centres undefined),18.1,4.5,44.0*,3.0,39.1*,21.5*,26.0,7.5,3.1,6.8
COc1cc(/C=C/C(=O)c2ccc3c(c2)OCO3)cc(Cl)c1O,?,/,11.1,46.1,21.9*,15.8,19.6,3.2,/,/
COc1cc(/C=C2\Oc3cc(O)ccc3C2=O)ccc1O,13.6,/,43.8*,16.9,31.4*,14.8,18.6,-2.1,43.2*,46.6*
O=C(O)c1ccc(CSc2nnc(-c3ccccc3Br)o2)cc1,2.5,/,-12.5,2.0,-7.1,/,/,/,/,/
COc1ccc(S(=O)(=O)N(C)C[C@H]2Oc3ccc(NC(=O)Cc4cn(C)c5ccccc45)cc3C(=O)N([C@@H](C)CO)C[C@@H]2C)cc1,/,/,0.9,/,-3.4,/,/,/,/,/
O=C(O)c1cc(S(=O)(=O)NCCCN2CCCC2=O)ccc1Cl,/,/,2.7,/,-0.7,/,/,/,/,/
C=CCN1C(=O)/C(=C\c2ccc(Cl)cc2)N=C1SCC(=O)NCCC,5.3,-2.0,1.5,1.1,1.2,/,/,/,/,/
Cc1ccc(Cn2cccc2/C=C2/C(=N)N3C=CSC3=NC2=O)cc1,-1.7,1.2,-7.0,-8.8,29.6*,5.7,10.9,15.6*,/,/
CC1=NN(C(=S)Nc2ccccc2)C(C)(C)C1,-7.2,-3.3,-5.1,5.9,1.7,/,/,/,/,/
CC1(C)Cc2c(sc(NC(=O)c3ccc(C(=O)c4ccccc4)cc3)c2C(N)=O)C(C)(C)N1,3.9,/,3.7,-2.9,3.7,/,/,/,/,/
SMILES,HSF-1 act,TLR4 MyD88 comp,NOD2 RIPK2 PPI,HSF1 inh,TLR9-MyD88 block,TLR9-MyD88 cf,BLA counter-1,TLR9 CHO tox,NOD2 RIPK2 conf,BLA counter-2
O=C(CCCN1CCOCC1)c1ccc2c(c1)OCCO2,22.8,-1.8,-3.4,7.9,-0.4,/,/,/,/,/
c1ccc(-c2nnc(-c3ccco3)o2)cc1,38.5,17.9,0.4,24.8,-2.8,/,/,/,/,/
COC(=O)c1ccc(NC(=O)c2nc(S(=O)(=O)Cc3cccc(C)c3)ncc2Cl)cc1,-88.3,/,17.9,-86.0*,42.1*,33.1*,26.6,100.3*,/,/
O=C(Nc1ccccc1)C1=C(c2ccccc2)S(=O)(=O)CCS1(=O)=O,-67.5,10.6,49.7*,-62.3*,21.8*,19.4,1.2,97.1*,60.0*,11.9*
CCN(C[C@H]1N[C@@](CC)(C(=O)OC)[C@H]2C(=O)N(Cc3ccccc3)C(=O)[C@@H]12)C(=O)c1ccc(C(C)(C)C)cc1,/,/,7.5,/,45.3*,-7.1,-2.0,52.0*,/,/
COc1ccc(CNC(=O)c2cc(-c3ccc(OC)c(OC)c3)on2)cc1,36.5,-5.4,-3.6,4.8,22.7*,1.2,0.3,-4.3,/,/
CC1CCCCN1C(=S)Nc1ccc(S(=O)(=O)N2CCCCC2)cc1 (centres undefined),/,/,-9.1,/,-2.8,/,/,/,/,/
COc1ccc2oc(=O)c(-c3nnc(N)s3)cc2c1,10.8,3.8,17.3,12.7,21.1*,7.9,11.5,-3.0,/,/
O=c1c(Br)ccc(Br)cc1Br,/,/,85.3*,/,65.5*,68.5*,39.3,98.2*,100.9*,47.8*
Nc1nc(SCc2ccccc2Cl)c2ncn(C3OC(CO)C(O)C3O)c2n1 (centres undefined),/,/,-10.5,/,-7.9,/,/,/,/,/
Cc1ccc(C(=O)CN2C(=O)NC3(CCCCCC3)C2=O)c(C)c1,43.6,/,-6.0,17.1,-11.5,/,/,/,/,/
O=C(NCc1ccc(C(F)(F)F)cc1)C1CC(c2ccc(C(F)(F)F)cc2)=NO1 (centres undefined),-0.7,/,-9.7,-4.5,0.8,/,/,/,/,/
O=C1C2C3C=CC(C3)C2S(=O)(=O)C2C3C=CC(C3)C12 (centres undefined),/,/,7.0,/,-8.3,/,/,/,/,/

# High-throughput results: PubChem, several laboratories
